# According to PubChem BioAssay (NCATS):
# Several values for one entry are separate records, joined by “and”; a condition that tells them apart may be missing. Equal values may be shown once. Results filed as inconclusive are left out. A call without a number means that no potency is given here. Activity calls are given as the source filed them. Unless noted, the call rests on the fitted dose curve.
# Columns and labels:
# [1] = target: Glucocorticoid receptor (Homo sapiens) (UniProt P04150); experiment: qHTS assay for small molecule agonists of glucocorticoid receptor signaling (AID 588532; active means well fitted curve in the direction sought with a large enough effect in the signal ratio, with a control signal flat; the % refers to the signal ratio); conditions: HeLa MMTV-bla, beta-lactamase ratio, agonist, 18 h; stronger effect = higher value; percent of dexamethasone control, DMSO zero
# Outline: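 Cells were plated and rested 3-5 h at 37 C, compounds were added in titration and incubated 18 h, then CCF4 substrate was loaded for 2 h at RT before reading blue/green fluorescence. EC50 came from Hill-equation fitting.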
# [2] = target: Glucocorticoid receptor (Homo sapiens) (UniProt P04150); experiment: qHTS assay for small molecule antagonists of glucocorticoid receptor signaling (AID 588533; active means well fitted inhibition curve with a large enough effect in the signal ratio, with a control signal flat, not every such curve was filed as active; the % refers to the signal ratio)
# Outline: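 Antagonist-mode qHTS: compound titrations added to GRE-bla HeLa cells, then dexamethasone 2 nM final; 18 h, 37 C. CCF4 FRET fluorescence normalized to dexamethasone and DMSO; IC50 from Hill fit.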
# [3] = qHTS assay for small molecule antagonists of peroxisome proliferator-activated receptor delta signaling (AID 588535; active means well fitted inhibition curve with a large enough effect in the signal ratio, with a control signal flat, not every such curve was filed as active; the % refers to the signal ratio;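 on max response: cells co-treated with a PPAR-delta agonist as stimulator during compound exposure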); conditions: HEK293T PPARd-UAS-bla, beta-lactamase FRET ratio, 18 h; 460 nm channel
# Outline: (§1)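 Cells were seeded at 4000 per well in assay medium containing 2% charcoal/dextran FBS and held 5 hrs at 37 C. Compounds were then added for 18 hrs. CCF4 substrate was applied for 2 hrs at room temperature before fluorescence reading.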
# [4] = target: Peroxisome proliferator-activated receptor delta (Homo sapiens) (UniProt Q03181); experiment: as above
# Outline: as §1
# [5] = target: Peroxisome proliferator-activated receptor gamma (Homo sapiens) (UniProt P37231); experiment: qHTS assay for small molecule agonists of peroxisome proliferator-activated receptor gamma signaling (AID 588536; active means well fitted curve in the direction sought with a large enough effect in the signal ratio, with a control signal flat, not every such curve was filed as active; the % refers to the signal ratio)
# Outline: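 HEK293 UAS-bla reporter line, 1% charcoal/dextran FBS; titration, 16 h, 37 C; CCF4 loading 2 h RT; fluorescence 460/530 nm. Normalized to rosiglitazone 2 uM = 100%, DMSO = 0%.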
# [6] = target: Vitamin D3 receptor (Homo sapiens) (UniProt P11473); experiment: qHTS assay for small molecule antagonists of vitamin D receptor signaling (AID 588541);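 further: receptor activated by calcitriol during compound treatment; series mostly up to about 77 µM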
# Outline: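 VDR-UAS-bla HEK293T cells in 2% charcoal-stripped FBS were stimulated with 1-alpha,25-dihydroxyvitamin D3 (3 nM final) plus compound for 16 h at 37 C. The beta-lactamase CCF4 readout was normalized to 50 nM agonist and DMSO, and Hill fits gave IC50.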
# [7] = target: Vitamin D3 receptor (Homo sapiens) (UniProt P11473); experiment: qHTS assay for small molecule agonists of vitamin D receptor signaling (AID 588543)
# Outline: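 VDR-UAS-bla HEK293T cells, 2000/well, 2% charcoal-stripped FBS; compound titration 16 h at 37 C; CCF4 beta-lactamase ratio read. Normalized to 50 nM 1-alpha,25-dihydroxyvitamin D3 (100%) and DMSO; Hill fit gives EC50, efficacy.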
# [8] = target: Peroxisome proliferator-activated receptor gamma (Homo sapiens) (UniProt P37231); experiment: qHTS assay for small molecule antagonists of peroxisome proliferator-activated receptor gamma signaling (AID 588537; active means well fitted inhibition curve with a large enough effect in the signal ratio, with a control signal flat, not every such curve was filed as active; the % refers to the signal ratio;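 further: reporter cells co-stimulated with 50 nM rosiglitazone agonist during compound treatment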)
# Outline: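 Step one: plate 3000 HEK293 UAS-bla cells per well in medium with 1% stripped serum and hold 6-6.5 h at 37 C. Step two: add compound and 50 nM agonist for 16 h. Step three: CCF4 loading, fluorescence read.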
# Vitamin D3 receptor (Homo sapiens), sequence (P11473 whole entry, looked up): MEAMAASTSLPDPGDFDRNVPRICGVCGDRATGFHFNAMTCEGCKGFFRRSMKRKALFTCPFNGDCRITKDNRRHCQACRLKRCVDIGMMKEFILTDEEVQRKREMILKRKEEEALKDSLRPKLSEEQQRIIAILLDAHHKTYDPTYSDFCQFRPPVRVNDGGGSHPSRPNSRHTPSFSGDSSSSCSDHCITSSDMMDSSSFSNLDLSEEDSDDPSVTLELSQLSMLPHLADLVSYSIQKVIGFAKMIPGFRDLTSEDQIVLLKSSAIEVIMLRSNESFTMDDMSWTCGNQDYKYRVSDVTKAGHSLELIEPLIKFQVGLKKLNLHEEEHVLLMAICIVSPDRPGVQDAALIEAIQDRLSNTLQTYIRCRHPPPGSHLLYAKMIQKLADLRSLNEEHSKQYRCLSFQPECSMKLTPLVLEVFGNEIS
# Peroxisome proliferator-activated receptor gamma (Homo sapiens), sequence (P37231 whole entry, looked up): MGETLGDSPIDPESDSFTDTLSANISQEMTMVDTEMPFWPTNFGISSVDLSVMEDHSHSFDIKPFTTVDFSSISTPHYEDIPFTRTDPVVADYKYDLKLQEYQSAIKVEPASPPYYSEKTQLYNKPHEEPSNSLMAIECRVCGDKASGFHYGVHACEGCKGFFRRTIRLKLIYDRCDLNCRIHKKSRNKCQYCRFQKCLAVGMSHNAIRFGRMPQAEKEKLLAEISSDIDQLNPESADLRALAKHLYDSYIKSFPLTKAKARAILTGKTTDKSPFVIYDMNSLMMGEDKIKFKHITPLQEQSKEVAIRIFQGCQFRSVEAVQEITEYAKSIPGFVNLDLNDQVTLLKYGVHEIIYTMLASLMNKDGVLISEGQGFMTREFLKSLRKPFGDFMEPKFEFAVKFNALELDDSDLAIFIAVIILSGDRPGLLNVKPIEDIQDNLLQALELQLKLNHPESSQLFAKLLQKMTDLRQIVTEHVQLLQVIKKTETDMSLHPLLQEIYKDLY
# Peroxisome proliferator-activated receptor delta (Homo sapiens), sequence (Q03181 whole entry, looked up): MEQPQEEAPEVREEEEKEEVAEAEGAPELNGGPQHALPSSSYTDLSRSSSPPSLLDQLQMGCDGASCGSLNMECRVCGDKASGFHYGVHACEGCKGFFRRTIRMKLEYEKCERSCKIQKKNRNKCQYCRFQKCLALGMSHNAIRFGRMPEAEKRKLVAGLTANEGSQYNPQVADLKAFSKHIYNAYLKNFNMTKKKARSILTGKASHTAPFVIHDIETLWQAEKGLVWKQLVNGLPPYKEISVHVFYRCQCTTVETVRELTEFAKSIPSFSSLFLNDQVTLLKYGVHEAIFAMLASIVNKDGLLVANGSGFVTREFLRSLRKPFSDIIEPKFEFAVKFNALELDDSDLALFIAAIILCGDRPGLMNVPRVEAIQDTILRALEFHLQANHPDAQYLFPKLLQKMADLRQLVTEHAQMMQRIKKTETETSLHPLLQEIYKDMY
# Glucocorticoid receptor (Homo sapiens), sequence (P04150 whole entry, looked up): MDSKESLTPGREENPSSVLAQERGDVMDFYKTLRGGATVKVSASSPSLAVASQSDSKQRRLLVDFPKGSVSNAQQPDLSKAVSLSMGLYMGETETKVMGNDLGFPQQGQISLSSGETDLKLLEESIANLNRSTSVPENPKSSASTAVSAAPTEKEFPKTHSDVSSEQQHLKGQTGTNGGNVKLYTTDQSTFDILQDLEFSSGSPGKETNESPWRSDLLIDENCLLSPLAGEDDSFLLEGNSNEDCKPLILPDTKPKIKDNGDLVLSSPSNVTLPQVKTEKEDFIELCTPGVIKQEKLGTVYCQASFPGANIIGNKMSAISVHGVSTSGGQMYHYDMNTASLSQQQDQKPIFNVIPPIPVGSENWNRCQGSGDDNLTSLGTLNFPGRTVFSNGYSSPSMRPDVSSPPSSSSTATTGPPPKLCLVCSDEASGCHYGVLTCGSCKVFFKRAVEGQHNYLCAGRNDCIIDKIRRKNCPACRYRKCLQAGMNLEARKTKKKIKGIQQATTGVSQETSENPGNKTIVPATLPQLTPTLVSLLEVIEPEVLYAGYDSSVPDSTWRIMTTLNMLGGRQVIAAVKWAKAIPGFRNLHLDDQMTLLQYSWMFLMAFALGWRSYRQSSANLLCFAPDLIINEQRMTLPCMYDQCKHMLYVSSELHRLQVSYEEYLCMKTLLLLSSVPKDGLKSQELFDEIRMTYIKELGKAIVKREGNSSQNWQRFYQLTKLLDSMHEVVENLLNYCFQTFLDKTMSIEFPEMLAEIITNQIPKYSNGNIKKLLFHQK
Structure (SMILES),activation [1],outcome [2],max response [3],Potency [4],outcome [5],outcome [6],outcome [7],outcome [8]
CCCCCCCCC,-2.92% (inactive),inactive,3.26%,inactive,inactive,inactive,inactive,–
O=[N+]([O-])c1c(Cl)cc(Cl)cc1Cl,0.964% (inactive),inactive,0.0891%,inactive,inactive,inactive,inactive,inactive
Clc1cc(Cl)cc(Cl)c1,5.2% (inactive),inactive,-6.75%,inactive,inactive,inactive,inactive,–
Nc1cccc(S(=O)(=O)O)c1,-6.32% (inactive),inactive,-7.97%,inactive,inactive,inactive,inactive,–
COCCOC(=O)c1ccccc1C(=O)OCCOC,-0.475% (inactive),inactive,-2.63%,inactive,inactive,inactive,inactive,inactive
CCCC=O,-2.2% (inactive),inactive,10.5%,inactive,inactive,inactive,inactive,–
CC/C=C/C#N,-1.94% (inactive),inactive,12.5%,inactive,–,inactive,inactive,inactive
O=C1NC(=O)c2cc([N+](=O)[O-])ccc21,-4.49% (inactive),inactive,-20.7%,inactive,inactive,–,–,–
CC(=O)Nc1ccc(C)cc1,8.72% (inactive),inactive,-10.7%,inactive,inactive,inactive,inactive,–
C1CCC2OC2C1 (stereo not given),-6.07% (inactive),inactive,38.4%,inactive,inactive,inactive,inactive,–
COc1ccc(N=[N+]([O-])c2ccc(OC)cc2)cc1,9.01% (inactive),inactive,8.26%,inactive,inactive,inactive,inactive,–
CC=C(Cl)Cl,-2.89% (inactive),inactive,24.9%,inactive,inactive,inactive,inactive,–
O=[N+]([O-])c1ccccc1CCO,3.95% (inactive),inactive,-6.01%,inactive,inactive,inactive,inactive,–
Nc1cccc(O)c1,-1.32% (inactive),inactive,11.9%,inactive,inactive,inactive,inactive,–
Cc1ccc2ncccc2c1,6.61% (inactive),inactive,20.6%,inactive,inactive,–,–,–
O=c1[nH][nH]c(=O)c2cc([N+](=O)[O-])ccc12,0.885% (inactive),–,10.6%,inactive,inactive,inactive,inactive,inactive
CO[Si](CCCNCCC[Si](OC)(OC)OC)(OC)OC,5.31% (inactive),–,–,–,inactive,inactive,inactive,inactive
C=C(C)C(=O)OCC(C)O (stereo not given),-4.2% (inactive),–,24.5%,inactive,–,inactive,inactive,–
O=C(O)c1ccc(Cl)cc1Cl,-5.78% (inactive),inactive,–,–,inactive,inactive,inactive,–
CCCCCCO,-1.01% (inactive),inactive,–,–,inactive,inactive,inactive,inactive

Structure (SMILES),activation [1],outcome [2],max response [3],Potency [4],outcome [5],outcome [6],outcome [7],outcome [8]
CC(C)=C1CCC(C)CC1=O (stereo not given),-0.919% (inactive),–,-8.22%,inactive,–,inactive,inactive,inactive
Cc1ccc2nc(-c3ccc(N)cc3)sc2c1S(=O)(=O)O,22.8% (inactive),–,–,–,–,inactive,–,inactive
CC(C)C(C)C,-6.49% (inactive),inactive,–,–,inactive,–,–,–
CC(C)(C)c1ccc(OCC2CO2)cc1 (stereo not given),-4.85% (inactive),inactive,18.6%,inactive,–,inactive,inactive,–
Nc1nc(CC(=O)O)cs1,1.59% (inactive),inactive,–,–,inactive,–,inactive,inactive
Cc1ccc2ccccc2c1[N+](=O)[O-],-8.32% (inactive),inactive,–,–,–,inactive,inactive,inactive
O=[N+]([O-])c1cccc(C(F)(F)F)c1,-5.05% (inactive),inactive,–,–,inactive,inactive,inactive,inactive
COc1ccc(N)c(OC)c1,4.84% (inactive),–,–,–,inactive,inactive,inactive,inactive
CNc1ccc([N+](=O)[O-])cc1,-3.38% (inactive),–,–,–,–,–,–,inactive
O=Cc1ccc(C(=O)O)cc1,3.49% (inactive),–,–,–,inactive,–,–,–
Cc1c(N)cccc1N,-2.97% (inactive),inactive,-12.4%,inactive,–,inactive,inactive,–
CCOc1ccccc1N,-6.27% (inactive),–,–,–,–,inactive,inactive,–
CC(=O)Nc1ccccc1C,-4.6% (inactive),–,8.94%,inactive,inactive,inactive,inactive,inactive
CC1(N)CCC(C(C)(C)N)CC1 (stereo not given),7.57% (inactive),–,–,–,inactive,inactive,inactive,–
Cc1ccco1,-1.2% (inactive),inactive,–,–,inactive,inactive,inactive,inactive
CC(=O)C1(C)CC2=C(CCCC2(C)C)CC1C (stereo not given),-5.53% (inactive),–,12.6%,inactive,inactive,inactive,inactive,–
CN(C)c1cccc(O)c1,-1.05% (inactive),–,-10%,inactive,inactive,inactive,inactive,–
C=CCn1c(=O)n(CC=C)c(=O)n(CC=C)c1=O,-0.0268% (inactive),inactive,–,–,inactive,inactive,inactive,inactive
CC(C)Nc1ccccc1,-8.21% (inactive),–,31.6%,inactive,inactive,inactive,inactive,–
CSc1ccc(C=O)cc1,-2.41% (inactive),inactive,–,–,inactive,inactive,inactive,–

Structure (SMILES),activation [1],outcome [2],max response [3],Potency [4],outcome [5],outcome [6],outcome [7],outcome [8]
Nc1ccc([N+](=O)[O-])c(N)c1,-8.8% (inactive),inactive,–,–,–,inactive,inactive,inactive
Cc1cccc(C)c1[N+](=O)[O-],4.67% (inactive) and -8.43% (inactive),–,9.63% and 31.4%,inactive,inactive,inactive,inactive,inactive
CCCCCCC=O,-0.214% (inactive),–,-42.7%,inactive,–,inactive,inactive,inactive
O=C(O)c1cccc([N+](=O)[O-])c1,3.85% (inactive),–,27.4% and 43.1%,inactive,inactive,–,–,inactive
Cc1ccc(Cl)cc1,-1.4% (inactive),–,-18%,inactive,inactive,inactive,inactive,–
Cc1ccc(C)c([N+](=O)[O-])c1,-1.28% (inactive),–,-7.2%,inactive,inactive,–,inactive,–
CC(C)(O)CCC(C)(C)O,-3.83% (inactive),inactive,–,–,inactive,inactive,–,inactive
CCOC(=O)OCC,-5.65% (inactive),inactive,–,–,inactive,inactive,inactive,inactive
Cc1cccc(Br)c1,-2.46% (inactive),inactive,–,–,inactive,–,–,–
CCN(CC)c1cccc(O)c1,-1.18% (inactive),–,12.9%,inactive,inactive,–,–,–
NC(=O)CCCCC(N)=O,-2.82% (inactive),inactive,–,–,inactive,inactive,inactive,inactive
CC(C)(O)C(=O)O,5.7% (inactive),inactive,57.5%,inactive,–,inactive,inactive,–
OC(CCl)CCl,14.2% (inactive),inactive,–,–,inactive,inactive,inactive,inactive
C=C(C)OC(C)=O,-3.17% (inactive),inactive,–,–,–,inactive,–,–
CC/C(C)=N/O,3.82% (inactive),inactive,–,–,–,inactive,inactive,–
CC(=O)c1cc(C)oc1C,–,inactive,-4.12%,inactive,inactive,inactive,inactive,–
Cc1cccc2cccnc12,–,–,-4.69%,inactive,inactive,inactive,inactive,inactive
CC(C)(c1cc(Br)c(OCC(Br)CBr)c(Br)c1)c1cc(Br)c(OCC(Br)CBr)c(Br)c1 (stereo not given),–,inactive,-13.7%,inactive,inactive,inactive,inactive,–
CCCCOCCOCCSC#N,–,inactive,34.7%,inactive,inactive,inactive,inactive,–
